Target: T1, Cytoplasmic tyrosine-protein kinase BMX (Homo sapiens) (UniProt P51813);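 note: reported value is the mean percent inhibition of BMX, from the GSK PKIS kinase inhibitor screen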
T1 sequence (whole entry): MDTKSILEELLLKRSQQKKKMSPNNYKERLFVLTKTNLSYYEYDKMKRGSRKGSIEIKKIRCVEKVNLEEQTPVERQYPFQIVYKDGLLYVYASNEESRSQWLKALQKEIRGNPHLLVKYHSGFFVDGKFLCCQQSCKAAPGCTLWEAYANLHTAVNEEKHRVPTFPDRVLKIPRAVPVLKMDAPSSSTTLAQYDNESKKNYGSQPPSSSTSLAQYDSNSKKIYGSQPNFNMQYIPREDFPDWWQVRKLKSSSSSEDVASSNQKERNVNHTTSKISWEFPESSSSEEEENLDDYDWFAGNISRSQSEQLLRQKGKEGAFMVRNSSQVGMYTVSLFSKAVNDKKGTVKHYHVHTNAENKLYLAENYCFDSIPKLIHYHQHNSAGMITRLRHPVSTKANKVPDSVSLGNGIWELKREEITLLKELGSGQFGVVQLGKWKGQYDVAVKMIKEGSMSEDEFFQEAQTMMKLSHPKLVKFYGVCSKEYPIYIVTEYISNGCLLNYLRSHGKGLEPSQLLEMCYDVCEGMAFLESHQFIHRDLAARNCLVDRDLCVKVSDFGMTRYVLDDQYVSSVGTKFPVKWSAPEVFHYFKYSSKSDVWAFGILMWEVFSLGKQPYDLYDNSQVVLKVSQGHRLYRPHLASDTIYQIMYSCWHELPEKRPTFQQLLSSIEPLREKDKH
Conditions: at 1 µM

Row | SMILES | inhibition
1 | CN(C)c1ccc2c(c1)/C(=C/Nc1ccc(S(N)(=O)=O)cc1)C(=O)N2 | 1.7%
2 | CN(c1ccc(NC(=O)Nc2c(Cl)cccc2Cl)cc1)c1ccnc(Nc2cccc(CS(C)(=O)=O)c2)n1 | 73.5%
3 | Fc1ccc(-c2c(-c3ccncc3)nc3n2CCS3)cc1 | 0.74%
4 | N#Cc1ccc(Oc2nccc(-c3c(-c4ccc(F)cc4)ncn3C3CCNCC3)n2)cc1 | 4.26%
5 | CN1CCN(CCCNc2nc3ccc(Oc4ccc(NC(=O)Nc5cc(C(F)(F)F)ccc5F)cc4)cc3[nH]2)CC1 | 2.63%
6 | COc1cc(Nc2ncc(-c3ccccc3)o2)cc(OC)c1OC | 8.49%
7 | COc1cc2ncn(-c3cc(OCc4cccs4)c(C(N)=O)s3)c2cc1OC | 3.5%
8 | COc1cc2ncn(-c3cc(OCc4ccccc4C(F)(F)F)c(C(C)=O)s3)c2cc1OC | 2.58%
9 | CN(C)CCCNc1nccc(-c2c(-c3ccc(F)cc3)nn3cc(C(F)(F)F)ccc23)n1 | 3.77%
10 | c1ccc(Oc2ccc(Nc3ncc(-c4ccccc4)o3)cc2)cc1 | 1.54%
11 | Fc1ccc(-c2ncn(CCCN3CCOCC3)c2-c2ccncc2)cc1 | -0.36%
12 | COc1ccc2cc(-c3c(-c4ccncc4)nc(-c4ccc([S+](C)[O-])cc4C)n3C)ccc2c1 (stereo not drawn) | 0.8%
13 | CS(=O)(=O)CCNCc1cc(-c2cc3c(Nc4ccc(OCc5cccc(F)c5)c(Cl)c4)ncnc3s2)cs1 | 7.31%
14 | O=C1Nc2ccc(I)cc2C1=Cc1cc(Br)c(O)c(Br)c1 | 7.27%
15 | CCc1cccc(CC)c1/C=C/c1cncc(C(=O)NC)c1 | 4.87%
16 | Fc1ccc(-c2ncn(C3CCNCC3)c2-c2ccnc(Oc3ccc(Oc4ccccc4)cc3)n2)cc1 | 6.45%
17 | COc1ccc(C2=C(N3CCc4ccccc43)C(=O)NC2=O)cc1 | 5.15%

Row | SMILES | inhibition
18 | O=C1Nc2ccccc2/C1=C/Nc1ccc(-n2cncn2)cc1 | 4.54%
19 | O=C(Nc1n[nH]c2cc(-c3cc(F)ccc3F)ccc12)C1CC1 | 3.35%
20 | CCN(CC)Cc1ccc(Nc2nccc(-c3cnn4ncccc34)n2)cc1 | 10.8%
21 | CCc1ccc(Oc2nccc(-c3c(-c4ccc(F)cc4)ncn3C3CCNCC3)n2)cc1 | 6.03%
22 | O=C(Nc1n[nH]c2nc(-c3ccco3)ccc12)C1CC1 | 1.83%
23 | NC(=O)Cc1ccccc1Oc1nccc(-c2c(-c3ccc(F)cc3)ncn2C2CCNCC2)n1 | 3.56%
24 | CCc1nccc2c1nc(-c1nonc1N)n2CC | 2.51%
25 | NC(=O)c1cc(-c2ccncc2)cc(-c2ccccc2)c1N | 49.6%
26 | COc1ccc(-c2ccc3c(NC(=O)C4CC4)n[nH]c3n2)cc1 | 2.59%
27 | COC(=O)Nc1nc2ccc(Sc3ccc(NC(=O)Nc4cc(C(F)(F)F)ccc4F)cc3)cc2[nH]1 | -0.17%
28 | Fc1ccc(-c2ncn(C3CCNCC3)c2-c2ccnc(Oc3ccc(F)c(F)c3)n2)cc1 | 3.49%
29 | O=C(Nc1n[nH]c2nc(-c3ccc(O)cc3)c(Br)cc12)C1CC1 | 13.4%
30 | Cc1ccc(NC(=O)c2ccoc2)cc1-c1ccc(C(=O)NCC2CC2)cc1 | 1.66%
31 | COc1cc(N2CCN(C(C)C)CC2)ccc1Nc1nc(Nc2ccc(F)cc2C(=O)NC[C@@H](O)CO)c2cc[nH]c2n1 | 4.34%
32 | CCS(=O)(=O)c1ccc(OC)c(Nc2ncc(-c3cccc(-c4ccccc4F)c3)o2)c1 | 9.3%
33 | NS(=O)(=O)c1ccc(N/N=C2\C(=O)Nc3ccc(-c4cnco4)cc32)cc1 | 5.77%
34 | C[C@@H](Oc1cc(-n2cnc3ccc(OC4CCN(C)CC4)cc32)sc1C(N)=O)c1ccccc1Cl | 6.6%

Target: Protein-tyrosine kinase 6 (Homo sapiens) (UniProt Q13882)
Sequence (Q13882 whole entry, looked up): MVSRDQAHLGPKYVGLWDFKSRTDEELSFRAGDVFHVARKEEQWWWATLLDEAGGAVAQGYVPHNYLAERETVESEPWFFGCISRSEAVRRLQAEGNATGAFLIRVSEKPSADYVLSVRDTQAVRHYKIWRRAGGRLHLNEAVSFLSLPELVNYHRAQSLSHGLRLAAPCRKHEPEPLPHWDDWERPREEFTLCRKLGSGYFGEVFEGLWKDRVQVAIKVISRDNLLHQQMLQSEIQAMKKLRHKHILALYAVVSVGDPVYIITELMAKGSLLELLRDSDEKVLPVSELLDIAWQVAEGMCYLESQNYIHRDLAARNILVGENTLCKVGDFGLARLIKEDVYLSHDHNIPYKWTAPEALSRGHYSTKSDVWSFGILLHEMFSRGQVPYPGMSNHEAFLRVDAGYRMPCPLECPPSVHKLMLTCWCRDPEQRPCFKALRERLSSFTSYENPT
Conditions: at 0.1 µM

Row | SMILES | inhibition
35 | CN(C)c1ccc2c(c1)/C(=C/Nc1ccc(S(N)(=O)=O)cc1)C(=O)N2 | 0.1%
36 | CN(c1ccc(NC(=O)Nc2c(Cl)cccc2Cl)cc1)c1ccnc(Nc2cccc(CS(C)(=O)=O)c2)n1 | 10.8%
37 | Fc1ccc(-c2c(-c3ccncc3)nc3n2CCS3)cc1 | 4.76%
38 | N#Cc1ccc(Oc2nccc(-c3c(-c4ccc(F)cc4)ncn3C3CCNCC3)n2)cc1 | 4.1%
39 | CN1CCN(CCCNc2nc3ccc(Oc4ccc(NC(=O)Nc5cc(C(F)(F)F)ccc5F)cc4)cc3[nH]2)CC1 | -0.99%
40 | COc1cc(Nc2ncc(-c3ccccc3)o2)cc(OC)c1OC | 0.16%
41 | COc1cc2ncn(-c3cc(OCc4cccs4)c(C(N)=O)s3)c2cc1OC | 2.12%
42 | COc1cc2ncn(-c3cc(OCc4ccccc4C(F)(F)F)c(C(C)=O)s3)c2cc1OC | -3.46%
43 | CN(C)CCCNc1nccc(-c2c(-c3ccc(F)cc3)nn3cc(C(F)(F)F)ccc23)n1 | 2.2%
44 | c1ccc(Oc2ccc(Nc3ncc(-c4ccccc4)o3)cc2)cc1 | -5.64%
45 | Fc1ccc(-c2ncn(CCCN3CCOCC3)c2-c2ccncc2)cc1 | -4.64%
46 | COc1ccc2cc(-c3c(-c4ccncc4)nc(-c4ccc([S+](C)[O-])cc4C)n3C)ccc2c1 (stereo not drawn) | 24.7%
47 | CS(=O)(=O)CCNCc1cc(-c2cc3c(Nc4ccc(OCc5cccc(F)c5)c(Cl)c4)ncnc3s2)cs1 | 1.27%
48 | O=C1Nc2ccc(I)cc2C1=Cc1cc(Br)c(O)c(Br)c1 | 3.26%
49 | CCc1cccc(CC)c1/C=C/c1cncc(C(=O)NC)c1 | 2.78%
50 | Fc1ccc(-c2ncn(C3CCNCC3)c2-c2ccnc(Oc3ccc(Oc4ccccc4)cc3)n2)cc1 | 1.09%
51 | COc1ccc(C2=C(N3CCc4ccccc43)C(=O)NC2=O)cc1 | 6%

Row | SMILES | inhibition
52 | O=C1Nc2ccccc2/C1=C/Nc1ccc(-n2cncn2)cc1 | 3.56%
53 | O=C(Nc1n[nH]c2cc(-c3cc(F)ccc3F)ccc12)C1CC1 | 1.78%
54 | CCN(CC)Cc1ccc(Nc2nccc(-c3cnn4ncccc34)n2)cc1 | 3.93%
55 | CCc1ccc(Oc2nccc(-c3c(-c4ccc(F)cc4)ncn3C3CCNCC3)n2)cc1 | 2.72%
56 | O=C(Nc1n[nH]c2nc(-c3ccco3)ccc12)C1CC1 | 2.56%
57 | NC(=O)Cc1ccccc1Oc1nccc(-c2c(-c3ccc(F)cc3)ncn2C2CCNCC2)n1 | 2.9%
58 | CCc1nccc2c1nc(-c1nonc1N)n2CC | -3.14%
59 | NC(=O)c1cc(-c2ccncc2)cc(-c2ccccc2)c1N | 5.89%
60 | COc1ccc(-c2ccc3c(NC(=O)C4CC4)n[nH]c3n2)cc1 | 0.93%
61 | COC(=O)Nc1nc2ccc(Sc3ccc(NC(=O)Nc4cc(C(F)(F)F)ccc4F)cc3)cc2[nH]1 | 1.16%
62 | Fc1ccc(-c2ncn(C3CCNCC3)c2-c2ccnc(Oc3ccc(F)c(F)c3)n2)cc1 | 2.61%
63 | O=C(Nc1n[nH]c2nc(-c3ccc(O)cc3)c(Br)cc12)C1CC1 | 3.18%
64 | Cc1ccc(NC(=O)c2ccoc2)cc1-c1ccc(C(=O)NCC2CC2)cc1 | 0.58%
65 | COc1cc(N2CCN(C(C)C)CC2)ccc1Nc1nc(Nc2ccc(F)cc2C(=O)NC[C@@H](O)CO)c2cc[nH]c2n1 | 4.82%
66 | CCS(=O)(=O)c1ccc(OC)c(Nc2ncc(-c3cccc(-c4ccccc4F)c3)o2)c1 | 1.06%
67 | NS(=O)(=O)c1ccc(N/N=C2\C(=O)Nc3ccc(-c4cnco4)cc32)cc1 | 3.53%
68 | C[C@@H](Oc1cc(-n2cnc3ccc(OC4CCN(C)CC4)cc32)sc1C(N)=O)c1ccccc1Cl | 2.72%

Source: ChEMBL document CHEMBL1961873, “Compounds: GSK PKIS; Assays: Nanosyn kinase panel” (2012)
